From PubChem BioAssay (EPA / NIEHS)
Calls of active or inactive are those of the source. Rule for the calls: active = hit-call score of the fitted dose curve at least 0.9, where 1 is the maximum; inactive = score below 0.9.

Columns and labels:
Settings in all cases: mRNA level, 48 h; actives raise or lower the signal
[1] = read-out: Glutathione S-transferase M3 (GSTM3), GSTM3 (gene 2947); assay: LTEA_HepaRG_GSTM3: Life Technologies and Expression Analysis (LTEA) Assay for Glutathione S-transferase M3 (GSTM3) using HepaRG (AID 2283501)
In short: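 Differentiated human HepaRG cells were exposed in duplicate for 48 h in serum-free induction medium, 8 points from 100 uM top in half-log steps, 0.5% DMSO. GSTM3 mRNA was measured by TaqMan qRT-PCR, normalized to ACTB, GAPDH and POLR2A; bidirectional fit versus DMSO.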

[2] = read-out: Heat shock 70 kDa protein 1 (HSPA1A), gene 3303; assay: LTEA_HepaRG_HSPA1A: Life Technologies and Expression Analysis (LTEA) Assay for Heat shock 70 kDa protein 1 (HSPA1A) using HepaRG (AID 2283502)
In short: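 Cells were plated and cultured for 48 h, then switched to serum-free induction medium. Chemicals were added at eight half-log concentrations up to 100 uM for 48 h. RNA was then isolated and HSPA1A measured by qRT-PCR with bidirectional curve fitting against DMSO.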

[3] = read-out: Hypoxia-inducible factor 1-alpha (Homo sapiens) (UniProt Q16665); assay: LTEA_HepaRG_HIF1A: Life Technologies and Expression Analysis (LTEA) Assay for Hypoxia-inducible factor 1 (HIF1A) Trancription factor using HepaRG (AID 2283503)
In short: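 HIF1A transcript level read by qRT-PCR (ACTB, GAPDH, POLR2A normalization) after 48 h chemical exposure of HepaRG cultures. Eight half-log concentrations, top 100 uM, 0.5% DMSO vehicle, duplicates; bidirectional curve fit against DMSO baseline.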

[4] = read-out: 3-Hydroxy-3-Methylglutaryl-CoA Synthase 2 (HMGCS2), HMGCS2 (gene 3158); assay: LTEA_HepaRG_HMGCS2: Life Technologies and Expression Analysis (LTEA) Assay for 3-Hydroxy-3-Methylglutaryl-CoA Synthase 2 (HMGCS2) using HepaRG (AID 2283504)
In short: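 Human HepaRG cells in serum-free induction medium were exposed in duplicate for 48 h to 8-point half-log series from 100 uM top in 0.5% DMSO. HMGCS2 mRNA measured by TaqMan qRT-PCR, normalised to ACTB, GAPDH, POLR2A; bidirectional fit versus DMSO.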

HGF (gene 3082) = assay: LTEA_HepaRG_HGF: Life Technologies and Expression Analysis (LTEA) Assay for Hepatocyte Growth Facto (HGF) using HepaRG (AID 2283505)
In short: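 Differentiated HepaRG cells in serum-free induction medium exposed 48 h in duplicate, 8 half-log concentrations from 100 uM in 0.5% DMSO. HGF mRNA by qRT-PCR, normalised to ACTB, GAPDH, POLR2A; bidirectional fitting.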

[5] = read-out: Insulin Like Growth Factor 1 (IGF1), IGF1 (gene 3479); assay: LTEA_HepaRG_IGF1: Life Technologies and Expression Analysis (LTEA) Assay for Insulin Like Growth Factor 1 (IGF1) using HepaRG (AID 2283506)
In short: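 Cells are thawed, plated and cultured 48 h, then exposed in duplicate to chemical (highest 100 uM, half-log steps, 0.5% DMSO) for another 48 h. Total RNA is analysed by Fluidigm qRT-PCR for IGF1 expression relative to vehicle.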

[6] = read-out: Intercellular Adhesion Molecule 1 (ICAM1), ICAM1 (gene 3383); assay: LTEA_HepaRG_ICAM1: Life Technologies and Expression Analysis (LTEA) Assay for Intercellular Adhesion Molecule 1 (ICAM1) using HepaRG (AID 2283507)
In short: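 Differentiated human HepaRG cells in serum-free induction medium exposed 48 h in duplicate to 8 half-log concentrations (top 100 uM, 0.5% DMSO). ICAM1 mRNA quantified by TaqMan qRT-PCR, normalized to ACTB, GAPDH and POLR2A; bidirectional fitting versus DMSO.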

[7] = read-out: Insulin-like growth factor-binding protein 1 (IGFBP1), IGFBP1 (gene 3484); assay: LTEA_HepaRG_IGFBP1: Life Technologies and Expression Analysis (LTEA) Assay for Insulin-like growth factor-binding protein 1 (IGFBP1) using HepaRG (AID 2283508)
In short: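 HepaRG cells, plated 48 h then switched to serum-free induction medium, exposed in duplicate for 48 h to 8-point half-log series from 100 uM in 0.5% DMSO. mRNA measured by qRT-PCR, normalized to ACTB/GAPDH/POLR2A; bidirectional fit versus DMSO.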

[8] = read-out: Interleukin 6 (IL6), IL6 (gene 3569); assay: LTEA_HepaRG_IL6: Life Technologies and Expression Analysis (LTEA) Assay for Interleukin 6 (IL6) using HepaRG (AID 2283509)
In short: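 Changes in IL6 mRNA, up or down relative to 0.5% DMSO controls, were derived from concentration-response curves in human HepaRG cells treated for 48 h at up to 100 uM, with ACTB, GAPDH and POLR2A as normalizers.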

[9] = read-out: Interleukin 6 Receptor (IL6R), IL6R (gene 3570); assay: LTEA_HepaRG_IL6R: Life Technologies and Expression Analysis (LTEA) Assay for Interleukin 6 Receptor (IL6R) using HepaRG (AID 2283510)
In short: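 Cells were thawed, plated and cultured 48 h, then medium was changed to serum-free induction medium. Chemicals were added in duplicate (100 uM top, half-log steps, 0.5% DMSO) for 48 h. Lysates were analyzed by qRT-PCR for IL6R expression.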

Measured: AC50

Hypoxia-inducible factor 1-alpha (Homo sapiens), sequence (Q16665 whole entry, looked up): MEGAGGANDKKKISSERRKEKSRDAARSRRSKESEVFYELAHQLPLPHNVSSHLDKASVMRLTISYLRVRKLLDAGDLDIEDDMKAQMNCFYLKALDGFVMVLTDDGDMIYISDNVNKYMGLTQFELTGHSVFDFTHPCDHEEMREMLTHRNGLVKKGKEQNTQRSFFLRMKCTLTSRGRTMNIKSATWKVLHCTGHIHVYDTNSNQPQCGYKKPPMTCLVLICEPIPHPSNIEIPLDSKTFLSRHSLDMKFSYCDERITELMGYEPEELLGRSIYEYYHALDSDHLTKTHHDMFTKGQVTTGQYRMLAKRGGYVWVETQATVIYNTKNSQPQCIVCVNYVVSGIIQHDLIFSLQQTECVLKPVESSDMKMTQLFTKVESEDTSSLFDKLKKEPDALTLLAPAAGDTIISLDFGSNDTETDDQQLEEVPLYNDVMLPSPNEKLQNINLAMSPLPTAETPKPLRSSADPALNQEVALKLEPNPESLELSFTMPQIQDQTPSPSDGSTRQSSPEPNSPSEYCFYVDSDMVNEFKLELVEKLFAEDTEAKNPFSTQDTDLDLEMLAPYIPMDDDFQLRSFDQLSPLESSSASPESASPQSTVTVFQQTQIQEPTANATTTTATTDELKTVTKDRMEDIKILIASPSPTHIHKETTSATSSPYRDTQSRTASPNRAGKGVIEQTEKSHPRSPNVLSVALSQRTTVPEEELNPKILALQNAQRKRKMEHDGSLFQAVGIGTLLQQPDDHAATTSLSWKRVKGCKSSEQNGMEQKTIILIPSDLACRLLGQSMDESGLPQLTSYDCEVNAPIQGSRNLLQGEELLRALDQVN

CS(=O)(=O)c1cc(C(F)(F)F)ccc1C(=O)c1cnoc1C1CC1
inactive: all assays above

COP(=S)(OC)Oc1ccc([N+](=O)[O-])c(C)c1
inactive: all assays above

CC(C)C1(C)N=C(c2ncccc2C(=O)O)NC1=O (configuration not stated)
inactive: all assays above

C=C(C)CN(CC)c1c([N+](=O)[O-])cc(C(F)(F)F)cc1[N+](=O)[O-]
inactive: all assays above

Cn1c(-c2ccccc2)cc(-c2ccccc2)[n+]1C
inactive: [3] | HGF (gene 3082) | [8] | [9]
active: [1] 85.7 µM | [2] 40.2 µM | [4] 35 µM | [5] 13.4 µM | [7] 50 µM

CCNP(=S)(OC)O/C(C)=C/C(=O)OC(C)C (configuration not stated)
active: [4] 25.8 µM | [5] 50 µM
inactive: all other assays above

CC(C)N1C(=O)c2ccccc2NS1(=O)=O
inactive: all assays above

COCC(=O)N(c1c(C)cccc1C)C(C)C(=O)OC (configuration not stated)
inactive: all assays above

CCOc1cc(C(C)(C)C)ccc1C1COC(c2c(F)cccc2F)=N1 (configuration not stated)
active: [4] 46.9 µM | [5] 16.6 µM
not listed: [6]
inactive: all other assays above

COc1cc(OC)nc(NC(=O)NS(=O)(=O)c2ncccc2OCC(F)(F)F)n1
active: [2] 0.237 µM
inactive: all other assays above

Cc1ccc(N=CN(C)C=Nc2ccc(C)cc2C)c(C)c1
inactive: all assays above

Nc1c(Cl)c(F)nc(OCC(=O)O)c1Cl
inactive: all assays above

CSC(=O)c1c(C(F)F)nc(C(F)(F)F)c(C(=O)SC)c1CC(C)C
active: [4] 85.8 µM | [5] 66 µM | [7] 49.8 µM
inactive: all other assays above

CC1(C)C(C(=O)OC(C#N)c2cccc(Oc3ccccc3)c2)C1(C)C (configuration not stated)
inactive: all assays above

CCOC(=O)C(C)OC(=O)c1cc(Oc2ccc(C(F)(F)F)cc2Cl)ccc1[N+](=O)[O-] (configuration not stated)
active: [4] 1.38 µM | [5] 21 µM | [8] 9.92 µM
not listed: [6]
inactive: all other assays above

O=P(O)(O)CCCl
inactive: all assays above

CCCCC(O)(Cn1cncn1)c1ccc(Cl)cc1Cl (configuration not stated)
active: [1] 82.6 µM | [2] 18.8 µM | [3] 80.6 µM | [4] 77.9 µM | HGF (gene 3082) 75.3 µM | [5] 75.1 µM | [6] 83.9 µM | [7] 79.3 µM | [8] 72 µM
inactive: [9]
